# Rows were chosen to be rich in hits. Some 2.9% of all compounds tested hit in one or more screens of this group.
# KLK7 zymogen act: proKLK7 (human) activation, primary screen; P49862; purified proKLK7, EDANS-DABCYL substrate fluorescence; 100% is mature enzyme control, 0% vehicle; activation, % at 7 µM; hit rate 0.9% among 370,000; AID 652039;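 active = activation above the mean of all tested compounds plus 3 SD, computed per campaign excluding outliers beyond control limits, cut at about 13% in these data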
# PLCb3 inh: inhibitors of human phospholipase C beta3 | hit rate 0.18% among 370,000 | Purified PLC-beta3, fluorogenic substrate, fluorescence | Q01970 | inhibition, % at 12.2 µM | AID 720704; in the data active = inhibition above about 11%;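 also: 0% = median of compound wells on plate and 100% = full blocker control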
# ADAM10 inh: inhibits human ADAM10; hit rate 0.62% among 370,000; inhibition, % at 7 µM; O14672; recombinant ADAM10, EDANS/DABCYL FRET peptide cleavage, 3 h;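 active = inhibition above a per-campaign cutoff equal to the mean of compounds falling between control-based bounds plus 3 SD, cut at about 20% in these data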;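 also: 0% = DMSO wells while the 100% control is not disclosed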
# ADAM17 inh: ADAM17 inhibition, QFRET primary screen; P78536; recombinant ADAM17, EDANS/DABCYL FRET peptide cleavage; inhibition, % at 6.95 µM; hit rate 0.83% among 370,000;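 active = inhibition above the mean of compounds lying between control limits plus 3 SD, set per campaign, cut at about 8.5% in these data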;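 also: 0% = DMSO-only wells as the low control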
# Target sequence (P78536 215-824 limits assumed): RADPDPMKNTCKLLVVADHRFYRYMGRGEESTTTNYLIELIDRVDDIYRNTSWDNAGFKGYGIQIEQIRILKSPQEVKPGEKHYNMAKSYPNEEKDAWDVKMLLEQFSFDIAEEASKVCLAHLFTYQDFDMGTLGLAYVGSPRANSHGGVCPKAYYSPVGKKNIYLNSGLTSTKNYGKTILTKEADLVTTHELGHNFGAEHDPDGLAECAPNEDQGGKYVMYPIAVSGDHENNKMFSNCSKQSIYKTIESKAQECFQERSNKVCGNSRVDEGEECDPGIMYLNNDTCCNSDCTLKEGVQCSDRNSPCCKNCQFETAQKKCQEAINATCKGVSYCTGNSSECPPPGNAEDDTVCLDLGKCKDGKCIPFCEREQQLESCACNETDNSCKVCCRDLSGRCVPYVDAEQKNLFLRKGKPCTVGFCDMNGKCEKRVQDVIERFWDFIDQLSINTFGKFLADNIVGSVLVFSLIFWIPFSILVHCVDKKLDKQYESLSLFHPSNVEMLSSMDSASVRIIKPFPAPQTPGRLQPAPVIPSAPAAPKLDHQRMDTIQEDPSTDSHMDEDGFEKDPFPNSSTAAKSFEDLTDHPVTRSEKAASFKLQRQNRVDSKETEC
# PLCg1 inh: blocks human PLC-gamma1 enzyme activity; P19174; purified PLC-gamma1, fluorogenic substrate, fluorescence; inhibition, % at 12.2 µM; hit rate 0.84% among 370,000; AID 720700; in the data active = inhibition above about 9.5%
# ADAM10 ctr: inhibits human ADAM10 in ADAM17 exosite counter-screen; hit rate 47% among 2,900; recombinant ADAM10, EDANS/DABCYL FRET peptide cleavage, 3 h; AID 743256; shares compounds with ADAM17 inh; inhibition, % at 6.95 µM;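 active = mean inhibition over the triplicate runs exceeds the activity threshold set in the earlier primary screen, cut at about 20% in these data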;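 also: 0% = DMSO wells and 100% = marimastat wells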
# ADAM17 confirm: human ADAM17 inhibition, confirmation; shares compounds with ADAM17 inh; recombinant ADAM17, EDANS/DABCYL QFRET peptide cleavage; inhibition, % at 6.95 µM; hit rate 65% among 2,900;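 active = mean inhibition across replicates above the hit cutoff set in the primary screen, cut at about 8.5% in these data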;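 also: 0% = DMSO wells and 100% = marimastat wells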
# Starred values were filed as active, the others as inactive; x = no result shown.
SMILES,KLK7 zymogen act,PLCb3 inh,ADAM10 inh,ADAM17 inh,PLCg1 inh,ADAM10 ctr,ADAM17 confirm
CCCOc1ccc(CC(=O)NNC(=S)Nc2ccccc2)cc1Br,0,1,13,12*,2,10,9
Cc1c(OCC(=O)OC(C)(C)C)ccc2c3c(c(=O)oc12)CCC3,-2,-8,-27,-10,-7,x,x
CC(C)(C)OC(=O)NCc1ccc(NC(=O)c2nc[nH]c2C(=O)N[C@@H](Cc2ccccc2)C(=O)OCc2ccccc2)cc1,-4,0,14,3,1,x,x
COc1ccccc1NC(=O)c1ccc(Cl)c(S(=O)(=O)N2CCCCC2)c1,1,-8,14,10*,9,3,3
CN(C)c1ccc(-c2csc(C(C)(O)c3ccc(F)c(F)c3)n2)cc1 (stereo not given),0,-10,6,13*,-4,11,5
O=C1N[C@@H](c2ccccc2)COC(=O)[C@@H](Cc2ccc(F)cc2)CC/C=C/C[C@@H]1CC(=O)N(CCO)Cc1ccccc1,1,3,27*,10*,8,31*,15*
CCN1C(=O)N[C@@H](CCc2ccccc2)[C@@H](C(=O)OC)[C@H]1C,1,7,-1,9.8*,4,7,7
O=C(CCCCCn1c(=S)[nH]c2ccc(N3CCOCC3)cc2c1=O)NCc1ccccc1,-2,-232,-79,-18,-217,x,x
CC(C)NC(=O)c1cc(C2CCCCN2S(=O)(=O)c2cccs2)on1 (stereo not given),0,2,0,-2,6,x,x
COC(=O)C1CCN(c2ccc([N+](=O)[O-])cc2)CC1,-1,-2,4,10*,4,5,8
O=S1(=O)c2ccc(N3CC[C@H](O)C3)cc2O[C@H]2CCN1C2,-1,-4,-4,-7,1,x,x
COC(=O)C1=C(C)N(Cc2cccc(C(F)(F)F)c2)C(=NCc2ccc(C(F)(F)F)cc2)NC1c1ccccc1 (stereo not given),0,1,-11,-3,-1,x,x
Cc1cccc(OCc2nc(-c3cccnc3)no2)c1,0,6,5,2,6,x,x
CN(C)c1ccc(S(=O)(=O)NCC(=O)OCC(=O)Nc2cc(Cl)cc(Cl)c2)cc1[N+](=O)[O-],0,1,20,9.9*,6,42*,23*
COC(=O)C[C@@H]1CC[C@H]2[C@H](COc3ccc(NC(=O)Nc4ccc(Cl)cc4)cc3C(=O)N2C)O1,0,6,9,2,7,x,x
O=C1NC[C@@H](CCCCN2CCN(CC3CCCCC3)C(=O)C2=O)N(Cc2ccccc2)C1=O,1,2,-15,-4,-3,x,x
Cc1nn(-c2cc(N3CCCCC3)ccc2[N+](=O)[O-])c(=O)c2ccccc12,0,5,-1,-2,1,x,x
Cc1cc2nsnc2c(S(=O)(=O)N2CCN(C)CC2)c1C,0,1,0,6,6,x,x
C[C@H](NC(=O)c1nc[nH]c1C(=O)NC(c1ccccc1)c1ccccc1)C(=O)OCc1ccccc1,0,-4,14,9.3*,-7,3,12*
COc1ccc(Cl)cc1NC(=S)NCc1ccccn1,1,1,8,8.7*,-6,-4,-1
Cc1ccc([C@H]2C[C@@H](O)[C@H](n3cc(-c4ccc(F)cc4)nn3)CN2C(=O)C2CCCCC2)cc1,1,8,12,10*,6,29*,15*
CN(C)/C=C/C(=O)c1ccc([N+](=O)[O-])c(CS(=O)(=O)c2ccccc2)c1,0,-5,16,9.3*,7,9,8.7*
COc1cc(NC(=O)c2cc(C)on2)c(OC)cc1Cl,x,0,-2,-4,-1,x,x
CCOC(=O)C1CCN(c2cc3c(cc2NC(=O)c2ccc(OC)c(OC)c2)n(C)c(=O)n3C)CC1,4,-122,-25,-8,-79,x,x
COc1cc(CNC(=O)c2cccc(COc3ccc(Cl)cc3)c2)cc(OC)c1,0,2,17,8.7*,-1,24*,11*
SMILES,KLK7 zymogen act,PLCb3 inh,ADAM10 inh,ADAM17 inh,PLCg1 inh,ADAM10 ctr,ADAM17 confirm
CN(CCOC(=O)c1cccs1)C1CN(Cc2cn(Cc3ccccc3Cl)nn2)S(=O)(=O)C1 (stereo not given),0,-4,-4,-9,3,x,x
CCOC(=O)[C@]12CCCC=C1N(Cc1ccccc1)C(=O)[C@H](CC(=O)N1CCCCCC1)C2,1,1,-10,-5,2,x,x
CC(C)(C)N1Cc2nnn(Cc3ccccc3)c2-c2ccccc2S1(=O)=O,0,1,1,-1,3,x,x
COc1ccc(CCN(Cc2ccccn2)C(=S)Nc2ccccc2Cl)cc1OC,0,0,8,8.7*,3,10,8
CCN1C(=O)C(CC(=O)Nc2ccc(Br)cc2)N(CCCc2ccccc2)C1=S (stereo not given),0,9,18,9.0*,9,35*,20*
O=C(CN1C(=O)S/C(=C\c2ccc(F)cc2)C1=O)Nc1cccc(S(=O)(=O)NCc2ccco2)c1,-1,3,9,9.2*,1,21*,12*
COc1ccc(NC(=O)C(OC(=O)c2ccc([N+](=O)[O-])o2)c2ccccc2)cc1Cl (stereo not given),-1,-2,5,9.8*,-2,25*,12*
N#Cc1c(NC(=O)COC(=O)C2CC3C=CC2C3)oc(-c2ccccc2)c1-c1ccccc1 (stereo not given),1,-16,16,8.9*,-5,-14,-2
C=C(C)CNC(=S)NNC(=O)CCn1c2ccc(Cl)cc2c2cc(Cl)ccc21,0,5,19,9.7*,2,37*,23*
Cc1oc2c(C)c(O)ccc2c(=O)c1-c1nncn1-c1ccccc1,-1,-121,-35,-10,-86,x,x
COc1ccc(OCc2cc(C(=O)NCc3cccc(C)n3)no2)c(Cl)c1,1,-11,5,2,-5,x,x
Nc1ccc(-c2cc(N)n(-c3ccccc3)n2)cc1,0,-44,4,1,-35,x,x
COC(=O)C1=C(C)N(Cc2cccc(C(F)(F)F)c2)C(=NCc2ccc(C(F)(F)F)cc2)NC1c1ccc(F)cc1 (stereo not given),1,2,4,9.5*,5,22*,12*
O=C(Nc1ccc(Cl)c(Cl)c1)C1CCCN(c2nnc(-n3cccc3)s2)C1 (stereo not given),0,2,16,11*,4,30*,15*
CC(C)C[C@H]1COc2cccc(F)c2S(=O)(=O)N1Cc1cn(Cc2ccc(F)cc2)nn1,0,2,2,-2,1,x,x
O=C(CSc1nncc(=O)[nH]1)NC1CCCCC1,-8,-5,-1,-3,1,x,x
O=C(c1cccs1)N1CCc2c([nH]c3ccccc23)C1c1ccccn1 (stereo not given),1,-3,4,1,-6,x,x
COc1ccc(NC(=O)C2CCN(S(=O)(=O)c3c(C)noc3/C=C/N(C)C)CC2)cc1,-2,-25,-2,10*,-9,16,11*
